PubChem BioAssay (NCATS)
Results filed as inconclusive are left out. A call without a number means that no potency is given here. Unmarked numbers belong to inactive results. The source made the active and inactive calls. The call rests on the fitted dose curve; in most records, active means well fitted curve in the direction sought with a large enough effect; inconclusive means small, poorly fitted or top-dose-only effect, or another doubt; inactive means no such curve, though single readings can be large; an effect the other way counts as inactive or inconclusive.

Experiments:
[1] = molecular target: Rap guanine nucleotide exchange factor 3 (Homo sapiens) (UniProt O95398); assay: Confirmatory qHTS for antagonist of cAMP-regulated guanine nucleotide exchange factor 3 (EPAC1) (AID 1645880); conditions: EPAC1 Rap1B-BODIPY-GDP exchange, fluorescence; activity, negative = inhibition: at 115 µM (top of the series); further: nearly all actives have a fitted effect of over 55% in size; further: potency means the concentration at half of the fitted maximal effect
Procedure, shortened: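 Nucleotide exchange uses 100 nM EPAC1, 250 nM RAP1B-BODIPY-GDP and 50 uM GDP, with compounds in a concentration-titration series. After 5 min at room temperature, fluorescence (480 nm ex/540 nm em) is read every 5 min for 30 min. Data are normalized to control ATA and DMSO.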

[2] = molecular target: Rap guanine nucleotide exchange factor 3 (Homo sapiens) (UniProt O95398); assay: Confirmatory qHTS for agonist of cAMP-regulated guanine nucleotide exchange factor 3 (EPAC1) (AID 1645881); further: nearly all actives have a fitted effect of over 75% in size; further: potency means the concentration at half of the fitted maximal effect
[3] = molecular target: Rap guanine nucleotide exchange factor 4 (Homo sapiens) (UniProt Q8WZA2); assay: Confirmatory qHTS for antagonist of cAMP-regulated guanine nucleotide exchange factor 4 (EPAC2) (AID 1645885); further: nearly all actives have a fitted effect of over 25% in size; further: potency means the concentration at half of the fitted maximal effect
[4] = molecular target: Rap guanine nucleotide exchange factor 3 (Homo sapiens) (UniProt O95398); assay: Counterscreen qHTS for antagonist of cAMP-regulated guanine nucleotide exchange factor 3 (EPAC1) (AID 1645888);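 further: fluorescence loss as bound BODIPY-GDP is released from Rap1B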
Procedure, shortened: (§1)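 Rap1B-BODIPY-GDP 250 nM + GDP 50 uM; cpds 7-pt, final 9.74 nM–152 uM (activator mode) or from 7.32 nM upwards (inhibitor mode); RT; FI 480/540 nm at 5 and 30 min, then ± cAMP, reread.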

[5] = molecular target: Rap guanine nucleotide exchange factor 3 (Homo sapiens) (UniProt O95398); assay: Counterscreen qHTS for agonist of cAMP-regulated guanine nucleotide exchange factor 3 (EPAC1) (AID 1645889); further: nearly all actives have a fitted effect of over 40% in size
Procedure, shortened: as §1

Rap guanine nucleotide exchange factor 4 (Homo sapiens), sequence (Q8WZA2 whole entry, looked up): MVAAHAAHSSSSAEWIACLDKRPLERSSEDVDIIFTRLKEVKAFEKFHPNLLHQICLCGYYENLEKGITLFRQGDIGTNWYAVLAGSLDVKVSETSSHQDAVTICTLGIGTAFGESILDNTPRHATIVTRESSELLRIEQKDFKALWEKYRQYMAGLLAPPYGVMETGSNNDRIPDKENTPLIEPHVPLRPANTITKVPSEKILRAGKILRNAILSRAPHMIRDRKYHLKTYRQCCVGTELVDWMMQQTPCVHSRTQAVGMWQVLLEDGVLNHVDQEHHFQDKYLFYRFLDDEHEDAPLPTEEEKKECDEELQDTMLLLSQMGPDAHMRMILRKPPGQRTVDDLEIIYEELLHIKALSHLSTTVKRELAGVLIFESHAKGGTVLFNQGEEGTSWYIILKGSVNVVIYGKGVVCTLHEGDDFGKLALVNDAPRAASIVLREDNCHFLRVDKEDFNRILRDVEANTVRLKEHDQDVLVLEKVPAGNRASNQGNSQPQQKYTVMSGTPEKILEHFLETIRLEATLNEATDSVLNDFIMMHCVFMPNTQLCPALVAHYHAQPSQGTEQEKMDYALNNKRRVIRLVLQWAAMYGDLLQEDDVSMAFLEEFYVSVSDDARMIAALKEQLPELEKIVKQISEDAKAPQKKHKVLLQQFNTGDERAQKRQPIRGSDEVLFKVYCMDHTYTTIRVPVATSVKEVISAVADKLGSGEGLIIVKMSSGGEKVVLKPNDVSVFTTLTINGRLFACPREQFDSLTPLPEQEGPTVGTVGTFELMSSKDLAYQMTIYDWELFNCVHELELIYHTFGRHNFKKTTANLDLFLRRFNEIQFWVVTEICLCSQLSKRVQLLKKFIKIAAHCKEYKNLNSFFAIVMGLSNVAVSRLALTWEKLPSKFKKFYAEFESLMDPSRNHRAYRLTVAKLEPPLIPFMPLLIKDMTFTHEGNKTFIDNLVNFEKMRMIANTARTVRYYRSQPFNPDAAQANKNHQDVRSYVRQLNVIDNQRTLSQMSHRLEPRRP
Rap guanine nucleotide exchange factor 3 (Homo sapiens), sequence (O95398 whole entry, looked up): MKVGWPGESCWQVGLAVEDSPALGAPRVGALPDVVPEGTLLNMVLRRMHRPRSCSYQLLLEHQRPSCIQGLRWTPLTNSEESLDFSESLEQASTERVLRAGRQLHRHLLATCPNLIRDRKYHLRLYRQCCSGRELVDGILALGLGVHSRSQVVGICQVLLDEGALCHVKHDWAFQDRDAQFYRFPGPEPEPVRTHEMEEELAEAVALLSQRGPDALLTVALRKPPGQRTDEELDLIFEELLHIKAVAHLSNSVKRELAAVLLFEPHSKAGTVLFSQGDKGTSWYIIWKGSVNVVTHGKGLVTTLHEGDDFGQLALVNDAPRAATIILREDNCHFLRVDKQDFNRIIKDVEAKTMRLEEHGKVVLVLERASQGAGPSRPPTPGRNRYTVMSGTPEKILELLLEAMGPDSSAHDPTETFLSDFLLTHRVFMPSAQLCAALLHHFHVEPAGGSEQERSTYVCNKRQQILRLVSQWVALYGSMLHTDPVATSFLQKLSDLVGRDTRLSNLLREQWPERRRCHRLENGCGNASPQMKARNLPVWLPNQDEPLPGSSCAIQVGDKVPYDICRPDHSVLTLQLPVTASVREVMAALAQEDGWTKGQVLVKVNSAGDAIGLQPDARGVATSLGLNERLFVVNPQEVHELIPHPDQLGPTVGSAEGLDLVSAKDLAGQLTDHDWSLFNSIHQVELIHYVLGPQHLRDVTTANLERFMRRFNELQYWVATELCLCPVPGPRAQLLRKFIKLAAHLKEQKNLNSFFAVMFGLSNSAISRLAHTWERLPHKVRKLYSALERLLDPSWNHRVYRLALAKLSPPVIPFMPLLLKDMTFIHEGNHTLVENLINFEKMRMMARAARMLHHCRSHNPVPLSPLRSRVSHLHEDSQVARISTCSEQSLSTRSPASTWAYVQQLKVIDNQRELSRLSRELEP

| SMILES | Potency [1] | Potency [2] | Potency [3] | Potency [4] | Potency [5] | outcome [3] |
| --- | --- | --- | --- | --- | --- | --- |
| O=S(=O)(c1ccc(Br)c2ccccc12)N1CCCC1 | inactive | inactive | inactive | inactive | inactive |  |
| Nc1nc2ccccc2n1S(=O)(=O)c1ccc([N+](=O)[O-])cc1 | inactive | inactive | inactive | inactive | inactive |  |
| CCN(CC(=O)NCc1cccs1)C(=O)c1ccc(S(=O)(=O)Nc2ccccc2)cc1 | inactive | inactive | inactive | inactive | inactive |  |
| Cc1ccc(-n2nc3c(=O)n(CCCC(=O)NCc4ccc(F)cc4)nc(C)c3c2C)cc1 | inactive | inactive |  | inactive | inactive | inactive [at 12.7 µM] |
| O=C(O)CSCC(=O)N(Cc1ccccc1)c1nc(-c2ccccc2)c(-c2ccccc2)s1 | 67.5 µM (active) | inactive | 67.5 µM (active) | inactive |  |  |
| COc1ccc(N2CCN(CC(O)COc3ccc(C(C)C)c(C)c3)CC2)cc1 (stereo not given) | inactive | inactive | inactive | inactive | inactive |  |
| Cc1nc2c(C(=O)NCCc3ccccc3)c[nH]n2c(=O)c1Cc1ccc(F)cc1Cl | 84.9 µM (active) | inactive | inactive | inactive |  |  |
| Cc1ccc(C)c(Oc2nnnn2-c2ccccc2)c1 | inactive | inactive | inactive | inactive | inactive |  |
| Nc1ccc2c(O)cc(S(=O)(=O)O)cc2c1 | 4.26 µM (active) | inactive | inactive | inactive | inactive |  |
| COc1ccc([N+](=O)[O-])cc1-c1nc2ccccc2nc1-c1ccccc1 | inactive | inactive | 0.0301 µM (active) | inactive |  |  |
| CC(=O)c1ccccc1NC(=O)COC(=O)CSCC(=O)Nc1cc(C)on1 | inactive | inactive | inactive | inactive |  |  |
| Nc1ncnc2c1nc(Sc1ccc(Cl)cc1)n2[C@@H]1O[C@@H]2COP(=O)(O)O[C@H]2[C@H]1O | 0.213 µM (active) | 355 nM (active) | 0.675 µM (active) | inactive |  |  |
| CC(=O)c1cccc(NC2c3ccccc3C(=O)N2Cc2ccc3c(c2)OCO3)c1 (stereo not given) | inactive | inactive | inactive | inactive |  |  |
| COCCOC(=O)c1c(-c2ccccc2)c(-c2ccccc2)nn(C)c1=O | inactive | inactive | inactive | inactive |  |  |
| O=C(Nc1ccccc1OCc1ccccc1)c1ccccc1Br | inactive | inactive | 1.51 µM (active) | inactive |  |  |
| COc1ccccc1N(C)c1cc2c(c3c1ccn3C)C1CCC2O1 (stereo not given) | inactive | inactive |  | inactive |  |  |
| COC(=O)NCc1c(C)nn(-c2ccccc2)c1-n1cccc1 | inactive | inactive | inactive | inactive | inactive |  |
